# Data taken from PubChem BioAssay (NCATS).
# Inconclusive results are not listed. Active and inactive are the calls of the source. Unless noted, calls come from the whole dose curve; as a rule, active = well fitted inhibition curve with a large enough effect; inconclusive = small, poorly fitted or top-dose-only effect; inactive = no such curve, though single readings can be large or run the other way.
# Assays:
# [1] = qHTS profiling of the MIPE4 collection as inhibitors of Plasmodium falciparum (DD2) proliferation (AID 743345; call rule not given here); settings: P. falciparum Dd2 in erythrocytes, SYBR Green DNA, 72 h; at 28.5 µM (top of the series) unless noted
# In short: (§1)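 Erythrocytes infected with P. falciparum (0.3% parasitemia, 2.5% hematocrit) incubated with compounds 72 h at 37 C, 5% CO2. Lysis with saponin/Triton buffer containing SYBR Green I, overnight at room temperature in the dark; DNA fluorescence (485/535 nm) normalised to 0.29 uM artemisinin and DMSO.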
# [2] = qHTS profiling of the MIPE4 collection as inhibitors of Plasmodium falciparum (DD2) proliferation (Rep 2) (AID 743346; call rule not given here); settings: P. falciparum Dd2 in erythrocytes, SYBR Green DNA, 72 h; at 28.5 µM (top of the series) unless noted
# In short: as §1
# [3] = qHTS profiling of the MIPE4 collection as inhibitors of Plasmodium falciparum (HB3) proliferation (AID 743347; call rule not given here;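 note: plate controls were DMSO vehicle wells for no effect and artemisinin wells for full effect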); settings: P. falciparum HB3 in erythrocytes, SYBR Green DNA, 72 h; at 28.5 µM (top of the series) unless noted
# In short: as §1
# [4] = High-throughput drug toxicity screening in the BPDCN cell line Gen2.2 (AID 1224824; call rule not given here;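 note: cells exposed to compounds for 48 h before reading; 100% = DMSO and 0% = bortezomib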); settings: Gen2.2 BPDCN cells; at 45.8 µM (top of the series) unless noted
# In short: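 Readout is ATP luminescence from Gen2.2 cells after two days of drug exposure in serum-containing medium at 37 °C. Values express percent activity, with vehicle defining full signal and 9.2 uM bortezomib defining zero.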
# [5] = qHTS assay for measurement of the activity of small molecule inhibitors on Zika virus induced Caspase-3 activity in human iPSC derived neural progenitor cells (hNPCs) (AID 1224857); note: % of control where 0% means no effect; nearly all actives have a fitted effect of over 65% in size
# In short: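 hNPCs seeded 350 cells/well, cultured 16–20 h; compounds added 1 h before ZIKV (2 FFU/cell), 37 C 6 h. Caspase-Glo 3/7 luminescence after 30 min RT; % inhibition from induction scaled to uninfected (0%) and infected (100%) wells.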
# [6] = qHTS assay for measurement of the activity of small molecule inhibitors on Zika virus induced Caspase-3 activity in human astrocytoma cells (AID 1224859);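 note: plate controls were ZIKV-infected untreated cells for no effect and uninfected cells for full effect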
# In short: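 Luminescence read-out (Caspase-Glo 3/7, 30 min RT) of caspase activity in SNB-19 cells infected 6 h with ZIKV, 2 FFU/cell, after 1 h compound pretreatment; % inhibition from induction normalised to uninfected (0%) and infected (100%) wells.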
# [7] = qHTS Screen of the MIPE 4.0 Collection Against Ewings Sarcoma (RDES) (AID 1259252); note: nearly all actives have a fitted effect of over 35% in size; note: potency is the fitted concentration of half-maximal effect
# In short: (§2)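 Here, cells in 5% FBS RPMI were exposed for two days (48 h) to compound dilutions added four hours after plating. ATP-based CellTiter-Glo luminescence measured viability, normalized to vehicle and no-cell blanks.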
# [8] = qHTS Screen of the MIPE 4.0 Collection Against Ewings Sarcoma (TC71) (AID 1259253); note: nearly all actives have a fitted effect of over 40% in size; note: potency is the fitted concentration of half-maximal effect
# In short: as §2
# [9] = qHTS profiling of the MIPE4 collection as inhibitors of Plasmodium falciparum (3D7) proliferation (AID 743344; call rule not given here;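 note: scaled between DMSO vehicle wells and 0.29 µM artemisinin as full inhibition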); settings: P. falciparum 3D7 in erythrocytes, SYBR Green DNA fluorescence, 72 h; at 28.5 µM (top of the series) unless noted
# In short: as §1
# [10] = qHTS Screen of the MIPE 4.0 Collection Against Ewings Sarcoma (EW8) (AID 1259255); note: nearly all actives have a fitted effect of over 35% in size; note: potency is the fitted concentration of half-maximal effect;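 for viability: 100% = DMSO-treated cells and 0% = medium-only wells without cells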
# In short: as §2
Compound,"parasite growth remaining, % of DMSO control (lower = more inhibition) [1]","parasite growth, % of control (lower = inhibition) [2]","growth, % of control [3]","cell viability, % of control (lower = more cytotoxic) [4]",Potency [5],Potency [6],Potency [7],Potency [8],"parasite growth, % of DMSO control [9]",Potency [10]
CON=C(C(=O)N[C@@H]1C(=O)N2C(C(=O)O)=C(CSC(=O)c3ccco3)CS[C@H]12)c1csc(N)n1,101%,71%,53.4%,7.56%,inactive,inactive,inactive,inactive,–,–
C[C@](Cc1c[nH]c2ccccc12)(NC(=O)OC1C2CC3CC(C2)CC1C3)C(=O)NC[C@H](NC(=O)CCC(=O)O)c1ccccc1 (some centres not stated),36.8%,30.8%,10.5%,308%,–,inactive,inactive,inactive,10%,inactive
Cn1cc(CNCC2CCN(c3ncc(C(=O)NO)cn3)CC2)c2ccccc21,7.34%,8.03%,7.88%,12.7%,–,inactive,33.2 nM (active),33.2 nM (active),4.76%,33.2 nM (active)
C[N+]1(C)[C@@H]2C[C@@H](OC(=O)C(O)(c3cccs3)c3cccs3)C[C@H]1[C@@H]1O[C@@H]12,–,–,–,87.6%,inactive,inactive,inactive,inactive,–,–
Oc1cc2c(cc1O)C1c3ccc(O)c(O)c3OCC1(O)C2 (configuration not stated),106%,15.2%,9.94%,167%,inactive,inactive,inactive,inactive,13%,inactive
CC(C)N1[N]C(=C2C=c3cc(O)ccc3=N2)c2c(N)ncnc21,–,10.7%,3.6%,2.36%,inactive,inactive,1870 nM (active),372 nM (active),–,418 nM (active)
COC(=O)[C@@H]1[C@H]2C[C@@H]3c4[nH]c5ccccc5c4CCN3C[C@@H]2CC[C@@H]1O,93.2%,69.1%,66.3%,24.1%,inactive,inactive,inactive,inactive,79.9%,inactive
c1cncc(CN2CCC(n3ncc4c(N5CCOCC5)nc(-c5ccc6[nH]ccc6c5)nc43)CC2)c1,–,18.3%,8.55%,12.4%,inactive,inactive,13200 nM (active),13200 nM (active),4.76%,6620 nM (active)
CC(C)OC(=O)[C@H](C)N[P@](=O)(OC[C@H]1O[C@@H](n2ccc(=O)[nH]c2=O)[C@](C)(F)[C@H]1O)Oc1ccccc1,–,–,–,128%,inactive,inactive,inactive,inactive,–,inactive
CCCCCCCCCCCC(CC1OC(=O)C1CCCCCC)OC(=O)C(CC(C)C)NC=O (configuration not stated),13.8%,17%,3.37%,82.8%,–,inactive,inactive,inactive,7.26%,–
C[C@@]12C[C@@]3(O)O[C@@H](O1)[C@]1(COC(=O)c4ccccc4)[C@@H]3C[C@@]12O[C@@H]1O[C@H](CO)[C@@H](O)[C@H](O)[C@@H]1O,96.7%,141%,109%,109%,inactive,inactive,inactive,inactive,90.9%,inactive
